Screening data deposited in PubChem BioAssay by National Center for Advancing Translational Sciences (NCATS).
LMNA splice mod: changes lamin A minigene splicing in HeLa cells; HeLa LMNA splicing GFP/RFP minigene ratio, 48 h; Potency, µM (top dose mostly 46.1 µM), inactives show at the highest dose ratio change, negative = inhibition, hits mostly inhibitors; hit rate 0.01% among 200,000; AID 1487; active means well fitted inhibition curve with a large enough effect in the signal ratio, with a control signal flat, not every such curve was filed as active; inconclusive means small, poorly fitted or top-dose-only effect, or effect the other way, or a change in a side signal; the % refers to the signal ratio; further: potency means the concentration at half of the fitted maximal effect
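S3 HeLa stable clones carrying a lamin A-EGFP splicing minigene plus DsRed2 were seeded at 600 cells/well in Opti-MEM with 2% FBS, pin-dosed and incubated 48 h at 37°C. Acumen cytometry (488 nm) gave the GFP/RFP total-intensity ratio.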
PNC inhibitor: inhibitors of perinucleolar compartment assembly. PC3M PTB-GFP, PNC prevalence imaging, 16 h; active compounds read low. activity change (PNC), negative = inhibition, % at 10 µM. hit rate 3.1% among 140,000;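 active means readout at or below -70, meaning at least 70% loss of cells showing the perinucleolar compartment, a nuclear body marking cancer cells; inconclusive means readout between -30 and a set limit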;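 further: plate controls were DMSO wells for no effect and camptothecin positive control wells for full effect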
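Compounds are pinned in duplicate onto adhered PC3M cells stably expressing GFP-tagged PTB and incubated 16 h at 37 C. Cells are then fixed, nuclei stained with Hoechst, and PNC-positive cells counted.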
ALDH1A1 inh: ALDH1A1 (human) enzyme inhibition. hit rate 7.3% among 220,000. Potency, µM (titrated, usually from 75.3 µM), for the others: top-dose activity, negative = inhibition, most hits filed as inhibitors. AID 1030. P00352. Purified ALDH1A1, NADH fluorescence, propionaldehyde substrate;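 further: potency means the concentration at half of the fitted maximal effect; plate controls were no enzyme wells and a reference inhibitor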
ALOX12 inhib: 12-hLO (ALOX12) enzyme inhibition | P18054 | purified 12-hLO, xylenol orange hydroperoxide absorbance | Potency, µM (series often up to 57.1 µM), for the others: at the top dose activity change, negative = inhibition, usual class: inhibitors | hit rate 0.12% among 150,000 | AID 1452; active means well fitted inhibition curve with a large enough effect; inconclusive means small, poorly fitted or top-dose-only effect; further: potency means the concentration at half of the fitted maximal effect; nearly all actives have a fitted effect of over 55% in size
Target sequence (P18054 whole entry, looked up): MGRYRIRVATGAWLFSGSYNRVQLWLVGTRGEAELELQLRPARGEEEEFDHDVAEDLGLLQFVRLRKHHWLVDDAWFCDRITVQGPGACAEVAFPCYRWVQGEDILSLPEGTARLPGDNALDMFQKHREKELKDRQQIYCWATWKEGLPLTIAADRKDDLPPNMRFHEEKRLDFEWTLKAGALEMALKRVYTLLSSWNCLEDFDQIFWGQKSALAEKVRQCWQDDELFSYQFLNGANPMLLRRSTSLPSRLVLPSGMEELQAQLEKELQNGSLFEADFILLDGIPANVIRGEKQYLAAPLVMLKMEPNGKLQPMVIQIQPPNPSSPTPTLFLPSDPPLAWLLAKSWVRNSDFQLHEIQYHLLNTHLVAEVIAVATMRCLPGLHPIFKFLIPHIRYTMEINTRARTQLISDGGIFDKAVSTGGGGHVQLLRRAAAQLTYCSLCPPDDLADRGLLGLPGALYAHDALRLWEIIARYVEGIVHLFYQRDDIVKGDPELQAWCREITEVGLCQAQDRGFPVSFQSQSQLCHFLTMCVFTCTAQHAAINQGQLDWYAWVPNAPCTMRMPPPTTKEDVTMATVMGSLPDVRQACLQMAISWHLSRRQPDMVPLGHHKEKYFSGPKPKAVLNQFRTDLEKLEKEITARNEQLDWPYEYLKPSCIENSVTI
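Hydroperoxide formation by human 12-lipoxygenase from 40 uM arachidonic acid was followed colorimetrically via ferric-xylenol orange complex, using the 573/405 nm absorbance ratio. Enzyme concentration was 150 nM, with 30 min reaction at room temperature.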
HPGD block: inhibitors of human 15-hydroxyprostaglandin dehydrogenase (HPGD); purified HPGD, NADH fluorescence kinetic, PGE2 substrate; Potency, µM, for the others: at the top dose activity change, negative = inhibition, hits mostly inhibitors; hit rate 4.3% among 150,000; AID 894; further: potency means the concentration at half of the fitted maximal effect
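20 nM HPGD preincubated 15 min at room temperature with compound in 50 mM Tris-HCl pH 8, 0.01% Tween 20. Started with 1 mM NAD+ and 30 uM prostaglandin E2; NADH fluorescence (360/450 nm) read 5 times over 30-s intervals, last minus first.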
* hit, by the source's call; ? = inconclusive; nt = no result given; [ ] = dose if it differs, or a comment. Shown are actives, neighbours in structure and some others; about 10% of the full set was active somewhere. Unless noted, the call rests on the fitted dose curve; in most records, active means well fitted inhibition curve with a large enough effect (not every such curve was filed as active); inconclusive means small, poorly fitted or top-dose-only effect, or another doubt; inactive means no such curve, though single readings can be large or run the other way. Unless noted, on the % scale 0 is the no-effect control and ±100 the full control effect.

SMILES | LMNA splice mod | PNC inhibitor | ALDH1A1 inh | ALOX12 inhib | HPGD block
CN1CCN(c2ncc3nc(-c4ccc(Cl)cc4)c(=O)n(C4CC4)c3n2)CC1 | nt | nt | ? | -7% | ?
O=C(COc1ccc2ccccc2c1)NC1CC(=O)N(c2ccccc2)C1 (configuration not stated) | 12%[46 µM] | nt | nt | nt | nt
O=C(Nc1ccc(Oc2ccc(NC(=O)C3CCCO3)cc2)cc1)C1CCCO1 (configuration not stated) | 2% | 2 | ? | -1% | 1.4µM*
CCc1nc(SCC(=O)N2CCN(c3ccccc3)CC2)c2c(=O)n(C)c(=O)n(C)c2n1 | nt | nt | 11% | nt | nt
O=C(c1cc2ccccc2c(=O)o1)N1CCc2ccccc2C1 | -6% | ? | 2% | -6% | 25µM*
c1ccc(CSc2nnc(-c3cccnc3)o2)cc1 | 4% | -23 | -3% | 3% | -24%
Nc1nc2n(n1)C(c1ccc(Cl)cc1)CC(c1ccc(F)cc1)N2 (configuration not stated) | -17% | -119* | 2% | 1% | -7%
Cn1c(=O)[nH]c(=O)c2c1nc(N1CCCCC1)n2CCCSc1nc2ccccc2s1 | ? | 131 | ? | -5% | 16µM*
Cc1ccc(NC(=O)CCc2c(C)nc3ncnn3c2C)cc1 | 2% | 59 | 0% | 4% | -9%
CCc1cc[n+](-c2nc([O-])sc2C=O)cc1 | ? | 0 | 0% | -5% | -10%
CCS(=O)(=O)Nc1ccc(-c2cn3ccsc3n2)cc1 | -8%[46 µM] | nt | nt | nt | nt
Cc1csc(NC(=O)c2cc3c(s2)-c2ccccc2OC3)n1 | ? | 41 | ? | 8% | ?
Cc1ccnc(SCc2cc(=O)c(OC(=O)c3ccc(Cl)c([N+](=O)[O-])c3)co2)n1 | 7% | 27 | 7.5µM* | 7% | ?
NS(=O)(=O)c1ccc(CNC(=O)/C=C/c2c(F)cccc2Cl)cc1 | -5%[46 µM] | nt | -3% | nt | nt
COC(=O)c1cc2oc(C)cc2n1CC(=O)N1CCCc2ccccc21 | 24% | 21 | 20µM* | -12% | -17%
CCOC(=O)C(C(=O)OCC)C1CCS(=O)(=O)C1 (configuration not stated) | -6% | -100* | 6% | -6% | -9%
CC#C[C@]1(O)CC[C@H]2C3CCC4=CC(=O)CCC4=C3[C@@H](c3ccc(N(C)C)cc3)C[C@@]21C (some centres not stated) | ? | nt | 6% | nt | -8%
Cc1ccc(N2C(=O)CCSC23C(=O)N(Cc2ccccc2)c2ccccc23)cc1F (configuration not stated) | -6%[46 µM] | nt | nt | nt | nt
COc1ccc2c(=O)c3c(=O)n(Cc4ccco4)c(C(C)C)nc3oc2c1 | 3% | -18 | 9.5µM* | -1% | -28%
CCOC(=O)c1cccc(NC(=O)CSc2nnc(COc3ccccc3)n2CC)c1 | 3% | -15 | -5% | -7% | -1%
COc1ccc(NC(=O)C(=O)NCCN2CCN(C(=O)c3cccs3)CC2)cc1 | -4% | 14 | ? | 3% | 3%
CCN(C(=O)c1c(C)oc2ncnc(N3CCCCC3)c12)c1cc(C)ccc1C | 1%[46 µM] | nt | nt | nt | nt
O=C(OCn1ncc(Br)c(Br)c1=O)c1c(F)cccc1F | ? | ? | 0.5µM* | -4% | 28µM*
COc1ccccc1NC(=O)CN1C(=O)CC(c2ccc(C)c(C)c2)=Nc2ccccc21 | -23%[46 µM] | nt | nt | nt | nt
Cc1c(C(=O)Nc2ccccc2)sc2nc[nH]c(=O)c12 | -9% | ? | 4% | -7% | -20%
SMILES | LMNA splice mod | PNC inhibitor | ALDH1A1 inh | ALOX12 inhib | HPGD block
CC(=O)c1ccc(NC(=O)c2cnn3ccccc23)cc1 | -4% | ? | 13µM* | -1% | ?
CCOC(=O)C1(CCCc2ccccc2)CCN(C(=O)C2=C(C)OCCO2)CC1 | nt | nt | 3.2µM* | nt | nt
COC(=O)c1ccc(N2CCCCC2)c(NS(=O)(=O)c2ccc(C)cc2)c1 | ? | -29 | 7.9µM* | 6% | -12%
CC(=O)NCCNc1nc(-c2cccc(C#N)c2)nc2ccccc12 | -2% | nt | -8% | nt | nt
CCOC(=O)C1CCN(C(=O)C2COc3ccccc3C2)CC1 (configuration not stated) | -2%[46 µM] | nt | nt | nt | nt
CCC(c1nnnn1C1CCCC1)N1CCN(c2ccccc2F)CC1 (configuration not stated) | 3% | -15 | ? | 0% | -9%
COc1cccc(CC2(CO)CCCN(Cc3ccc4c(c3)OCCO4)C2)c1 (configuration not stated) | -4%[46 µM] | nt | 0% | nt | nt
CCN(CC)C(=S)SCC(=O)Nc1ccc(F)cc1 | 2% | 5 | ? | -3% | 18µM*
CC(=O)c1sc(N/N=C\c2ccc(Br)cc2)nc1C | 9% | 49 | ? | -5% | -5%
CC(C)c1[nH]nc2c1C(c1ccc(OC(=O)c3ccco3)cc1)C(C#N)=C(N)O2 (configuration not stated) | -13% | 13 | 25µM* | 1% | -19%
COc1ccc(CNC(=O)CCCc2ccccc2)cc1 | -5% | 36 | 1.1µM* | 5% | -25%
CCC(C)NC(=O)c1n[nH]c(=O)c2ccccc12 (configuration not stated) | 9% | -100* | 0% | -5% | 3%
CC(=O)N[C@@H](C)C(=O)OC(C)C(=O)Nc1cccc([N+](=O)[O-])c1 (some centres not stated) | -11%[46 µM] | nt | -4% | nt | nt
COc1ccccc1C1CCN(c2ccc([N+](=O)[O-])c(OC)c2)CC1 | nt | nt | 1% | nt | nt
Cn1c(=O)n(CCCc2ccccc2)c(=O)c2c1nc1n2CCN1c1ccc(F)cc1 | 8%[46 µM] | nt | nt | nt | nt
CC(C)(C)c1ccc(O)c(O)c1 | nt | nt | 0.89µM* | -14% | 10µM*
CCCCc1nc2c(c3c1C[C@H](C)OC3)CN(C(=O)Nc1cccc(C#N)c1)CC2 | ? | nt | 23%[13.5 µM] | 2%[11.4 µM] | -4%
Cc1noc(C)c1C(=O)N1CCC(CO)(Cc2ccccc2)CC1 | nt | nt | 4µM* | nt | nt
O=C(CCN1C(=O)C2CC=C(Cl)CC2C1=O)NCc1ccco1 (configuration not stated) | 4% | 37 | 22µM* | -4% | -18%
CC(C)C[C@@H](CC(=O)N[C@H](CC(=O)N[C@@H]1CCNC[C@H]1C(=O)N[C@H](CC(=O)N[C@@H](CCC(=O)O)CC(=O)O)Cc1c[nH]c2ccccc12)C(C)C)NC(=O)[C@@H]1CCCC[C@H]1N | nt | nt | -11% | 4% | -2%
Cc1ccc(NC(=S)NNC(=S)NC2CCCCC2)cc1 | nt | nt | 3.2µM* | nt | nt
O=C(NNC(=O)C1CC1c1ccccc1)c1ccccc1F (configuration not stated) | 0%[46 µM] | nt | 9% | nt | nt
CNc1nc(SCc2ccc(C)cc2)nc2c1CCCC2 | -5%[0.0737 µM] | 91 | 6.3µM* | -3% | ?
